Laboratory results: PubChem BioAssay AID1117267 (The Scripps Research Institute Molecular Screening Center, 2014)
About 1,200 (1.3%) of roughly 92,000 compounds were called active. The sample holds actives, similar compounds and a random draw of the others, so the mix is not that of the screen.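 How the source made its calls: active means activation above the mean of all tested compounds plus 3 SD (cut at about 9.5% in these data); inactive means the rest.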

experiment: compounds raising TTR promoter-driven luciferase – cell-based, luminescence, SH-SY5Y, TTR promoter Gaussia luciferase, primary screen (AID 1117267); details: at 16.7 µM, active compounds read high, 100% = recombinant luciferase protein wells;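 further: cells exposed to compounds for one day before reading; 0% = median of all test compound wells on the plate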

SMILES	activation
CCOC(=O)N1CCN(S(=O)(=O)c2ccc(-n3cnnn3)cc2)CC1	-1.92% (inactive)
CSCCC(NC(N)=O)C(=O)N(C)CC(=O)Nc1ccc(C)cc1 (centres undefined)	22.6% (active)
C=CCN(C(=O)Nc1ccc2c(c1)nc(C)n2C)c1ccccc1	5.19% (inactive)
CC1CCN(S(=O)(=O)c2ccc(S(=O)(=O)NCc3cccnc3)cc2)CC1	1.06% (inactive)
CC(C)(C)C1CCC(OC(=O)CCC(=O)Nc2ccccc2)CC1 (centres undefined)	20.6% (active)
CCOC(=O)c1c(-c2ccccc2)oc2ccc(OCC(N)=O)cc12	10% (active)
O=S(=O)(Cc1ccccc1)c1nc2ccccc2n1Cc1ccccn1	-0.52% (inactive)
O=C(O)C1OC(C(=O)O)C2C1C(F)(F)C2(F)F (centres undefined)	15.5% (active)
O=C(Nc1cc(Cl)cc(Cl)c1)OCCN1CCCC12CCC(c1ccccc1)CC2 (centres undefined)	1.93% (inactive)
O=C(O/N=C(/c1ccccc1)c1ccncc1)c1ccccc1[N+](=O)[O-]	-1% (inactive)
CC1CN(C(=S)Nc2ccc(Br)cc2Cl)CC(C)O1 (centres undefined)	-0.06% (inactive)
CC(Oc1cccc(Cl)c1)C(=O)NC1CC(C)(C)NC(C)(C)C1 (centres undefined)	-0.86% (inactive)
Cc1ccc(-n2c(SCC(=O)Nc3ccc4c(c3)OCO4)nnc2-c2ccccn2)cc1	-2.71% (inactive)
COc1ccc(Cn2cc(COC(=O)N(C)Cc3ccccc3)nn2)cc1	0.33% (inactive)
Cc1ccccc1CN1CCCCC(NC(=O)Nc2ccccc2F)C1=O (centres undefined)	-2.49% (inactive)
Cc1ccsc1C(=O)OCC(=O)NCCc1ccccc1	2.82% (inactive)
COc1ccc(S(=O)(=O)N(CC(=O)N/N=C/c2ccccc2C(=O)O)c2ccccc2OC)cc1	-0.82% (inactive)
O=C(NCCCNC(=O)c1ccccc1Cl)c1cnccn1	17.1% (active)
CCCNC(=O)c1onc(CSc2ccc(F)cc2)c1C(=O)NC(C)C	-2.47% (inactive)
Cc1ccc(-c2cc(C(F)(F)F)n3ncc(C(=O)N4CCCCC4c4cccnc4)c3n2)cc1 (centres undefined)	0.13% (inactive)
CSCCC(c1nnnn1Cc1ccccc1)N1CCN(C/C=C/c2ccccc2)CC1 (centres undefined)	-2.08% (inactive)
CCOC(=O)c1c(C)oc2ccc(OCC(=O)N(CC)CC)cc12	0.72% (inactive)
CCOc1ccc(-c2cc(C(=O)N/N=C/c3ccc(O)cc3)c3ccccc3n2)cc1	-0.07% (inactive)
CCCNC(=O)C(=O)Nc1cc2c3c(c1)CCC(=O)N3CCC2	0.51% (inactive)

SMILES	activation
COc1ccc(C(=O)N2CCCC(C(=O)c3ccccc3OC)C2)cc1OC (centres undefined)	-0.18% (inactive)
COc1ccc(-n2ncc3c2CC(C)(C)CC3NC(=O)CCc2c(C)noc2C)cc1 (centres undefined)	-1.69% (inactive)
Cc1ccccc1/[N+]([O-])=C/c1ccncc1	11% (active)
Cc1nc2c(-c3ccc(F)cc3)c(C)nn2c(C)c1CCC(=O)N1CCN(c2ccccn2)CC1	1.67% (inactive)
CCOc1ccc(NC(=O)COc2ccc(S(=O)(=O)N3CCCC3)cc2)cc1	11.4% (active)
CCOc1ccc(NC(=O)CSc2nc3ccccc3c(=O)n2Cc2cccs2)cc1	0.62% (inactive)
Nc1nc(SCC(=O)Nc2ccc(Cl)cc2C(F)(F)F)n[nH]1	0.01% (inactive)
COc1ccc(Cn2ccc3ccc(-c4ccc5ccn(Cc6ccccc6C)c5c4)cc32)cc1	2.53% (inactive)
CCC(C)NCCOCCOc1ccc(Br)cc1C (centres undefined)	4.02% (inactive)
CCOC(=O)[C@H]1[C@H]2COc3ccc(OC)cc3[C@@H]2N2C(=O)c3ccc(F)cc3NC(=O)[C@@]12C	1.68% (inactive)
O=c1ccnc(Nc2ccc(Cl)cc2)[nH]1	1.51% (inactive)
COCCNC(=O)C1CCN(C(=O)C2CC(=O)N(c3ccc(C)cc3)C2)CC1 (centres undefined)	3.12% (inactive)
Cc1c(NS(=O)(=O)c2ccc(NC3CCCC3)c([N+](=O)[O-])c2)c(=O)n(-c2ccccc2)n1C	12.5% (active)
C=CCN1C(=O)C2(OCCCO2)c2cccc(Cl)c21	0.94% (inactive)
CCCCOCCCNC(=O)C[C@H]1C[C@@]2(C(=O)OC)C(=C[C@H](C(C)(C)C)O[C@@H]2C)N(CCc2ccc(OC)c(OC)c2)C1=O	14.6% (active)
O=C1CC(c2ccc3c(c2)OCO3)N=C2N(CC3CC3)C/C(=C/c3ccccc3)N12 (centres undefined)	-0.26% (inactive)
N=c1ccn(CC(=O)NC(N)=O)c2ccccc12	10.4% (active)
Cn1c(=O)c2cc(S(=O)(=O)NCCC(=O)Nc3ccc(F)cc3F)ccc2n(C)c1=O	0.89% (inactive)
COc1ccc(NC(=O)CCC(=O)N2CCN(S(=O)(=O)c3ccc(C)cc3)CC2)c(OC)c1	2.84% (inactive)
Cc1cc(C)c(C#N)c(N2CCC(C(N)=O)CC2)n1	14.3% (active)
COc1ccc2c(CC(=O)OCC(=O)NC(N)=O)coc2c1	1.14% (inactive)
COc1ccccc1N1CCN(Cc2nnnn2CCc2ccccc2)CC1	-0.88% (inactive)
CC(NC(=O)CCCC1CCCCC1)c1ccc(S(N)(=O)=O)cc1 (centres undefined)	-0.93% (inactive)
COc1cccc(/C=C2\SC(=N)N(c3ccc(F)cc3)C2=O)c1	3.96% (inactive)

SMILES	activation
COc1ccccc1/C=N/Nc1nc(C)c(C(C)=O)s1	0.48% (inactive)
O=C(NCc1ccccc1)C(c1cccnc1)N(C(=O)c1csnn1)c1ccc(F)cc1 (centres undefined)	4.37% (inactive)
CCCCN(C)CCNC(=O)C1CCCN(S(=O)(=O)c2cccc3nsnc23)C1 (centres undefined)	14.2% (active)
CC1CCN(CCC(=O)Nc2ccccc2)CC1	0.42% (inactive)
CC(NC(=O)C(C)(C)C)C(c1cccs1)N1CCN(Cc2ccccc2)CC1 (centres undefined)	-0.04% (inactive)
CCSc1nc(O)c(C(c2cccc(OC)c2)c2c(O)nc(SCC)[nH]c2=O)c(=O)[nH]1	1.15% (inactive)
CCOCCn1c(-c2ccccc2)nc2ccccc21	0.16% (inactive)
Cc1nc(Cl)cc(N/N=C/c2ccccc2)n1	-2.14% (inactive)
O=C(CCC1CCN(C(=O)c2cccc(Cl)c2F)CC1)Nc1ccccc1	-1.31% (inactive)
Cn1c(=O)c(=O)n(C)c2cc(S(=O)(=O)NCCN3CCN(c4ccccc4F)CC3)ccc21	-0.31% (inactive)
CCN([C@H](CO)C(C)C)S(=O)(=O)c1ccccc1Br	3.03% (inactive)
N#Cc1ccc(CSc2nnc(-c3ccccn3)n2-c2ccc(Cl)cc2)cc1	28% (active)
CCCCN(CC)C(=O)C1CCCN(S(=O)(=O)c2cccc3nsnc23)C1 (centres undefined)	-1.18% (inactive)
O=C(COC(=O)c1ccc2ncsc2c1)Nc1ccc(Cl)cc1	1.52% (inactive)
CCOC(=O)CCc1c(C)c2ccc(OCc3nn[nH]n3)c(C)c2oc1=O	3.81% (inactive)
COc1cccc(OC)c1C(=O)OCC(=O)/C(C#N)=C(\C)N	-0.74% (inactive)
O=S(=O)(NCCc1ccccc1)c1ccccc1	0.09% (inactive)
Nc1ccc2c(c1)C(O)c1ccc(Cl)cc1-2 (centres undefined)	-0.84% (inactive)
CCc1ccccc1NC(=O)Cc1cn(C)c2ccccc12	4% (inactive)
O=C(NCc1ccc(Cl)cc1)C1CCN(S(=O)(=O)c2cccs2)CC1	-1.39% (inactive)
COc1cc2c(=O)n(C)c3ccccc3c2cc1OC	-0.16% (inactive)
Cc1nn(C)cc1S(=O)(=O)N1CCN(c2ccc(F)cc2)CC1	5.22% (inactive)
CCCCc1cc(=O)oc2cc(C)cc(OCc3nn[nH]n3)c12	23.1% (active)
Cc1ccc(Sc2cc(C(=O)c3ccccc3C(=O)O)ccc2[N+](=O)[O-])cc1	1.71% (inactive)

SMILES	activation
C=CCN(Cc1nc(-c2cc(OC)c3c(c2)OCO3)oc1C)C1CCS(=O)(=O)C1 (centres undefined)	-0.47% (inactive)
O=C(NCc1cccc(C(F)(F)F)c1)c1cccc(S(=O)(=O)N2CCN(Cc3ccccc3)CC2)c1	-1.01% (inactive)
COC(=O)c1sc(N)c(C(=O)OC)c1COC(=O)CNS(=O)(=O)c1ccc(C)cc1	-1.81% (inactive)
CCOC(=O)c1cc(-c2ccc(Cl)s2)nc2c1c(C)nn2C	15.8% (active)
Cc1nc(-c2ccc(Cl)cc2)sc1C(=O)NN	35.4% (active)
COc1ccc(-c2cc3ccc(OCc4nn[nH]n4)cc3oc2=O)cc1	0.67% (inactive)
CCN(CC)S(=O)(=O)c1ccc(C(=O)N2CCN(C3=NS(=O)(=O)c4ccccc43)CC2)cc1	-0.96% (inactive)
O=c1ccn([C@@H]2O[C@H](CNS(=O)(=O)c3cc4ccccc4s3)[C@@H](O)[C@H]2O)c(=O)[nH]1	-0.41% (inactive)
O=C(CN1CCCCC1)Nc1ccccc1C(=O)NC1CC1	2.49% (inactive)
O=S1(=O)CCOC[C@H](CC2CCCCC2)N1Cc1ccc(F)cc1	0.81% (inactive)
Cc1nnc(SCC(=O)NNC(=O)c2ccc(Cl)cc2)n1CC1CCCO1 (centres undefined)	-0.27% (inactive)
Cc1cccc(C)c1NC(=O)CN1C(=O)C(C)Oc2ccccc21 (centres undefined)	15.3% (active)
Cc1ccn(CC(=O)N2N=C(C(F)F)CC2(O)C(F)F)n1 (centres undefined)	-1.11% (inactive)
CN(C)c1ccc(NC(=O)CN2C3CCCC2CC(NC(=O)c2ccccc2)C3)cc1 (centres undefined)	-2.32% (inactive)
C(=N\n1cnnc1)/c1cccnc1	9.82% (active)
COC(=O)[C@]12C[C@H](CC(=O)NCc3cccc4ccccc34)C(=O)N(CCc3ccc(OC)c(OC)c3)C1=C[C@H](C1CCCC1)O[C@@H]2C	-1.86% (inactive)
O=S(=O)(Nc1ccccn1)c1cccc(S(=O)(=O)c2ccc(Cl)cc2)c1	1.15% (inactive)
Cc1cccc(NC(=O)Nc2nnc(-c3ccccc3)o2)c1	-2.14% (inactive)
COc1cc(N2C(=O)CC3(CCCC3)CC2=O)cc(OC)c1OC	11.7% (active)
CCOC(=O)COc1ccc([N+](=O)[O-])cc1	0.43% (inactive)
O=C1c2cccc(OCC(=O)N3N=C(c4cccs4)CC3c3ccc(F)cc3)c2CCN1Cc1ccccc1 (centres undefined)	11.2% (active)
O=C1CCN(CCc2ccccc2)CCN1CCOc1ccccc1	0.26% (inactive)
